In PubChem BioAssay (NCI):
This is part of a sample that, as a whole, favours compounds with a hit. Of some 83,000 tested, about 20% had one in any assay.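 Each cell line was grown in a 96-well plate and treated with one concentration of compound for 48 hours. Values below 10 were considered active.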 A number with no mark means an inactive call. Calls of active or inactive are those of the source.

What follows are compounds tested on HL-60(TB) leukemia (assay: NCI-60 one-dose screen, 48 h (100 = growth as untreated, 0 = no growth, -100 = all killed)). Settings: 10 µM unless noted.
For O=C(CNc1nc(-c2ccccc2)cs1)Nc1ccc(Cl)cc1, the growth was -46.7% (active).
Work on Nc1nnc(-c2cncc(Br)c2)c(-c2c[nH]c3ccc(Br)cc23)n1 yielded a growth of 36.7%.
For CC1CCc2c(sc3nc(SCC(=O)c4cccc([N+](=O)[O-])c4)n(-c4ccccc4)c(=O)c23)C1 (stereo not given), the growth was 87.1%.
In the case of COc1ccc(-c2ccnc(SCc3cc4ccccc4[nH]c3=O)n2)cc1OC, the growth is reported as 87%.
In the case of CCOP(=O)(OCCCl)c1nc(-c2ccc(C)cc2)oc1NCc1ccccc1 (stereo not given), the growth is reported as 71.9%.
